Mtb FBA inh = inhibits M. tuberculosis FBA enzyme | P9WQA3 | purified M. tuberculosis FBA, fluorescence read-out | inhibition, % at 1 µM | 360,000 compounds, 2.3% hits | AID 588726;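 also: 0% = vehicle and 100% = reference inhibitor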
Target sequence (P9WQA3 whole entry, looked up): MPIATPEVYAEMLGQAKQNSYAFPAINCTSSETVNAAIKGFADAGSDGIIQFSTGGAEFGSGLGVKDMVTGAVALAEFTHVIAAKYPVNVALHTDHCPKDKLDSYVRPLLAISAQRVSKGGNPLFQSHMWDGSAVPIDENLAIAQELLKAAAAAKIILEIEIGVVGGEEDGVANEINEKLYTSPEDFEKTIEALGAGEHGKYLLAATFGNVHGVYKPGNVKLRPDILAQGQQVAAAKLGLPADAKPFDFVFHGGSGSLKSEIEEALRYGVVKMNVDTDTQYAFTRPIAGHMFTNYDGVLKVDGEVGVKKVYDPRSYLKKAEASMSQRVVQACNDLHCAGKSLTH
Mtb hypoxia inh = inhibitors of hypoxia-regulated fluorescent reporter in Mycobacterium tuberculosis | M. tuberculosis hypoxia-regulated fluorescent reporter, fluorescence | fluorescence inhibition, % (concentration not given with the values) | 300,000 compounds, 0.1% hits; in the data active = fluorescence inhibition mostly above about 23%, no sharp cut-off; inactive = mostly below about 17%
Mtb BioA inh = BioA (M. tuberculosis) enzyme inhibition; purified M. tuberculosis BioA enzyme, plate reader; inhibition, % at 9.99 µM; 360,000 compounds, 0.096% hits; in the data active = inhibition above about 40%
GDH-TPI counter-1 = counter-screen for M. tuberculosis FBA inhibitors: GDH-TPI coupled enzymes; 360,000 compounds, 1.2% hits; GDH-TPI coupled enzyme counterscreen, NADH absorbance; inhibition, % at 4.8 µM; in the data active = inhibition above about 30%;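 also: 0% = DMSO wells and 100% = wells lacking the enzyme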
FadD28 binding = M. tuberculosis FadD28 bisubstrate binding inhibition | FadD28 bisubstrate probe binding, fluorescence polarization | inhibition, % at 12.5 µM | 360,000 compounds, 0.22% hits; in the data active = inhibition above about 8.5%, passing the limit was not always enough
Mtb FBA inh conf = confirmation of M. tuberculosis fructose-bisphosphate aldolase inhibitors | shares compounds with Mtb FBA inh | purified M. tuberculosis FBA, fluorescence read-out | inhibition, % at 1 µM | AID 651616 | 5,600 compounds, 78% hits;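 also: 0% = vehicle wells and 100% = reference inhibitor wells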
GDH-TPI counter-2 = counter-screen for M. tuberculosis FBA inhibitors: GDH-TPI coupled enzyme inhibition; shares compounds with Mtb FBA inh; GDH-TPI coupled enzyme counterscreen, fluorescence; inhibition, % at 1 µM; 5,600 compounds, 81% hits; in the data active = inhibition above about 10%
GDH-TPI dose = counter-screen for M. tuberculosis FBA inhibitors: GDH-TPI dose response. 170 compounds, 79% hits. GDH-TPI coupled enzyme assay, fluorescence, artifact counterscreen. shares compounds with Mtb FBA inh. IC50, µM; call rule not given here
Numbers without * were called inactive; nt = no result given; + = active, no number. This is a sample that favours compounds with a hit; in the whole collection about 2.9% have one here. Rule as the data show it, unless noted: active = inhibition above about 27%; inactive = the rest.

SMILES	Mtb FBA inh	Mtb hypoxia inh	Mtb BioA inh	GDH-TPI counter-1	FadD28 binding	Mtb FBA inh conf	GDH-TPI counter-2	others
COCCCn1c(=N)c(C(=O)NCc2ccc3c(c2)OCO3)cc2c(=O)n3ccccc3nc21	7	3	0	1	-2	nt	nt
COc1ccccc1C1C(=C(O)c2ccc(C)cc2)C(=O)C(=O)N1CC(C)O (stereo not given)	nt	6	nt	nt	nt	nt	nt
CC1S/C(=N/N=C/c2ccco2)N(Cc2ccc(F)cc2)C1=O (stereo not given)	-2	nt	nt	25	-3	nt	nt
O=C(CNC(=O)c1cccc(Br)c1)N/N=C/c1ccc2c(c1)OCO2	33*	nt	-3	11	-1	141*	106*
C[C@H](CO)N1C[C@H](C)[C@H](CN(C)C(=O)C2CCC2)Oc2ncc(-c3cccc(F)c3)cc2C1=O	nt	nt	-1	nt	nt	nt	nt
N#C/C(=C\c1cccc(Cl)c1)c1n[nH]c(Cn2cncn2)n1	39*	nt	-3	5	-1	57*	43*
[O-][n+]1nc2ccccc2c2ccccc21	37*	0	1	13	0	88*	78*
CCN(C(=O)COC(=O)Cc1cccc2ccccc12)C1CCS(=O)(=O)C1 (stereo not given)	0	11	0	1	-1	nt	nt
COc1ccc(-c2cc(C(F)F)n3ncc(C(=O)NCCCN4CCCC4=O)c3n2)cc1	31*	5	4	6	0	+	169*
COc1cccc(C(=O)Nc2ccc3nc(N4CCOCC4)cc(C)c3c2)c1	3	-3	6	6	-2	nt	nt
CO[C@H]1CN(C)C(=O)c2ccc(NC(=O)Cc3ccccc3)cc2OC[C@@H](C)NC[C@H]1C	nt	nt	-1	nt	nt	nt	nt
COc1cccc(N2CC(=O)N(NC(=O)c3sc4nc(C)cc(C)c4c3N)CC2=O)c1	54*	-5	nt	5	-2	+	175*
CCOC(=O)C1=C(C)NC(C)=C(C(=O)OC)C1c1cccc(Cl)c1Cl (stereo not given)	41*	nt	2	9	-2	11	3	GDH-TPI dose=>10
CN(C(=O)CSc1nc(N)c2c3c(sc2n1)CSC(C)(C)C3)c1ccccc1	31*	0	-1	3	-1	61*	49*
CCOc1ccc2nc(NCCNC(=O)C(C)C)c(C)cc2c1	35*	nt	0	22	0	86*	66*
CCOC(=O)c1cnn2c(C)cc(-c3ccccc3)nc12	54*	-7	nt	17	-2	+	+
O=S(=O)(N[C@H]1CC[C@H](CCn2cc(-c3cccc(F)c3)nn2)O[C@@H]1CO)c1ccc(Cl)cc1	nt	nt	6	nt	nt	nt	nt
COC(=O)c1c(-c2ccc(N(C)C)cc2)sc2ccc(OC)cc12	89*	1	-4	9	-2	+	158*
Cc1c(Br)c(C(=O)NCc2cc3cc(Cl)ccc3[nH]2)nn1C	66*	-11	nt	11	-19	85*	84*
COc1ccc(-n2c(N)c(C(=O)NCc3ccco3)c3nc4ccccc4nc32)c(OC)c1	60*	7	-1	4	-5	-1	-5
CCCC(=O)Nc1ccc(-c2nc3ncccc3o2)cc1	87*	-10	-1	30	-2	21	17*
CC(=O)NCCNC(=O)C1Cc2c(-c3ccccc3)ccnc2O1 (stereo not given)	-1	nt	-1	2	-2	nt	nt
Cc1c(OC(C)C(=O)NCCCN2CCOCC2)ccc2c1oc(=O)c1ccccc12 (stereo not given)	74*	13	6	-6	-5	2	-5
COc1ccc(C2OC34CCCCC3C(C#N)(C#N)C2(C#N)C(=N)O4)cc1 (stereo not given)	39*	nt	-8	-11	5	80*	67*
Cn1c(=O)c2nc(-c3ccccc3)oc2c2ccccc21	99*	15	nt	9	-3	91*	60*
SMILES	Mtb FBA inh	Mtb hypoxia inh	Mtb BioA inh	GDH-TPI counter-1	FadD28 binding	Mtb FBA inh conf	GDH-TPI counter-2	others
Cc1cc(NCCCn2ccnc2)n2nc(-c3ccc(Cl)cc3)cc2n1	8	20	nt	1	-4	nt	nt
COc1ccc(-c2cc(C(=O)NC3CC3)c3ccccc3n2)cc1	46*	7	-2	1	-5	104*	88*
CCCCn1c(NC(=O)c2ccco2)c(S(=O)(=O)c2ccc(C)cc2)c2nc3ccccc3nc21	96*	7	nt	23	-1	73*	47*
CC1(C(=O)N(CC(=O)NC2CCCC2)Cc2ccccc2)CC(=O)N=C2C=CC=CN21 (stereo not given)	109*	-13	-1	6	-2	140*	109*
Cc1ccsc1C1NC(=O)c2c(sc3c2CCN(C)C3)N1 (stereo not given)	44*	5	-7	12	1	-5	-5
Cc1cccc(/C=N/NC(=O)c2ccc3c(c2)OCCO3)c1O	1	nt	0	23	-5	nt	nt
CCCCC(=O)Nc1cccc(-c2nc3ncccc3o2)c1	43*	1	20	0	-3	-1	-5
CN(c1ccccc1)S(=O)(=O)c1cccc(NC(=O)CN2C(=O)NC3(CCCCC3)C2=O)c1	38*	nt	0	6	-4	88*	52*
O=C(CN1C(=O)c2cccc3cccc(c23)C1=O)N1CCOCC1	29*	-6	nt	0	-3	46*	39*
CC1(C)CC(n2c(NCCO)nc3c(c2=O)C2(CCCC2)Cc2ccccc2-3)CCO1 (stereo not given)	38*	18	1	11	-2	+	193*
CCCNC(=O)N1[C@@H]2Cn3c(ccc(-c4cccc(OC)c4)c3=O)[C@H]1[C@@H](C(=O)NCC)[C@@H]2CO	nt	nt	0	nt	nt	nt	nt
CO[C@H]1CN(C)C(=O)c2ccc(NC(=O)c3ccccc3F)cc2OC[C@@H](C)N(C(=O)c2ccccc2F)C[C@H]1C	nt	nt	0	nt	nt	nt	nt
C[C@H](CO)N1C[C@H](C)[C@H](CN(C)Cc2ccc(Oc3ccccc3)cc2)Oc2ccc(NC(=O)NC3CCCCC3)cc2C1=O	nt	nt	-3	nt	nt	nt	nt
Cc1cc(C)cc(C(=O)O/N=C(\N)c2ccc(Br)cc2)c1	0	5	1	-4	1	nt	nt
CN1C(=S)SC(N(O)C(=O)Nc2cccc3ccccc23)C1(C)C (stereo not given)	44*	nt	2	-5	-3	35*	25*
CCOc1ccc(/C=C(\C#N)C(=O)c2c(C)[nH]c3ccccc23)cc1OC	0	6	2	13	-5	nt	nt
COC(=O)COc1ccc2c(-c3ccc(OC)cc3)cc(=O)oc2c1	0	nt	0	18	-2	nt	nt
O=C(CNC(=O)c1ccccc1)NCCCSc1ccccc1	-3	2	-1	-5	-5	nt	nt
CSCCC(NC(=O)COc1cccc2ccccc12)C(=O)O (stereo not given)	3	2	-2	2	0	nt	nt
O=c1cnnc(NN=Cc2cccs2)[nH]1	nt	13	nt	nt	nt	nt	nt
CC(=O)NC(=S)Nc1ccc(NC(=S)NC(=O)/C=C/c2ccco2)cc1	-2	-7	nt	28	-2	nt	nt
C[C@@H]1CN([C@@H](C)CO)C(=O)Cc2cc(NS(=O)(=O)c3cccs3)ccc2O[C@@H]1CN(C)C(=O)Nc1ccc2c(c1)OCO2	nt	nt	0	nt	nt	nt	nt

Source: PubChem BioAssay
